This note sets out measurements from PubChem BioAssay (NCATS).

Structures are written as SMILES. “And” between values parts separate entries of the source, which are not always exact repeats. Equal entries are not always repeated. Records with an inconclusive call do not appear. The source made the active and inactive calls. Calls follow the shape of the dose curve; as a rule, active = well fitted curve in the direction sought with a large enough effect; inconclusive = small, poorly fitted or top-dose-only effect, or another doubt; inactive = no such curve, though single readings can be large; an effect the other way counts as inactive or inconclusive.

Assay [1] in a line: qHTS Screen of the MIPE 4.0 Collection Against Ewings Sarcoma (TC32) (AID 1259256). Also: nearly all actives have a fitted effect of over 45% in size. In short, it runs like this:
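Viability screen: 48 h incubation at 37C, 95% humidity, 5% CO2 with serially titrated compound, followed by CellTiter-Glo readout.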
A general note: Quantitative high-throughput screening tests each substance at several concentrations.

Assay [2] can be described thus: P-glycoprotein substrates identified in KB-8-5-11 adenocarcinoma cell line, qHTS therapeutic library screen (AID 1346987). Also: nearly all actives have a fitted effect of over 65% in size. Put shortly: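 Human cervical adenocarcinoma KB-8-5-11 cells, selected in colchicine to over-express P-gp and assayed without it, were exposed for 72 h to titrated compounds. An ATP-based luminescent viability signal gave AC50.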
Assay [3] in a line: NS1 protein of Zika virus - qHTS assay to identify small molecule inhibitors in human HEK 293 cells (AID 1347053). Also: nearly all actives have a fitted effect of over 55% in size. In short, it runs like this:
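Read-out is a two-antibody TR-FRET for ZIKV NS1, normalized between uninfected cells and infected cells. Compound added 1 h before MR766 infection at MOI 0.5; human HEK 293 cells incubated 24 h, 37 C.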

The nature of assay [4]: qHTS of pediatric cancer cell lines to identify multiple opportunities for drug repurposing: Primary screen for TC32 cells (AID 1347089). Also: nearly all actives have a fitted effect of over 60% in size. In short, it runs like this:
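Measured quantity: luminescence from CellTiter-Glo, reflecting metabolically active TC32 cells following 48 h of compound. Curves came straight from multi-point titrations, with 8 or 11 points in primary and 11 in confirmatory screening.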

Assay [5] in a line: qHTS of pediatric cancer cell lines to identify multiple opportunities for drug repurposing: Primary screen for DAOY cells (AID 1347090). Also: nearly all actives have a fitted effect of over 55% in size. In short, it runs like this:
(§1)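 Viability measured as metabolically active cells via CellTiter-Glo luminescence following 48 hours of compound exposure, 11-point dilutions in confirmatory testing. 500-1,000 cells/well plated 5 hours before dosing; controls were DMSO and 2.3 µM bortezomib.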

Assay [6] is described as follows: qHTS of pediatric cancer cell lines to identify multiple opportunities for drug repurposing: Primary screen for SJ-GBM2 cells (AID 1347091). In short, it runs like this: as §1
Assay [7] is described as follows: qHTS of pediatric cancer cell lines to identify multiple opportunities for drug repurposing: Primary screen for A673 cells (AID 1347092). Also: nearly all actives have a fitted effect of over 45% in size. In short, it runs like this:
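Cells are plated, rested 5 h, dosed by pintool, incubated 48 h, then lysed with CellTiter-Glo and read by luminescence. DMSO is the neutral control; bortezomib at 2.3 uM final is the positive control.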

A short description of assay [8]: qHTS of pediatric cancer cell lines to identify multiple opportunities for drug repurposing: Primary screen for SK-N-MC cells (AID 1347093). In short, it runs like this:
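Metabolically active cells were quantified by ATP-dependent luminescence (CellTiter-Glo, 15 min at room temperature) following 48 h treatment. Cells had been plated at 500-1,000 per well and settled for 5 h beforehand.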

Assay [9] can be described thus: qHTS of pediatric cancer cell lines to identify multiple opportunities for drug repurposing: Primary screen for BT-37 cells (AID 1347094). Put shortly: (§2)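 Phenotypic viability qHTS, 48 h compound exposure, CellTiter-Glo luminescence read-out; multi-concentration dosing so that potency and efficacy derive directly from the primary screen's curves.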
Assay [10] is described as follows: qHTS of pediatric cancer cell lines to identify multiple opportunities for drug repurposing: Primary screen for NB-EBc1 cells (AID 1347095). In short, it runs like this:
as §2

A short description of assay [11]: qHTS of pediatric cancer cell lines to identify multiple opportunities for drug repurposing: Primary screen for U-2 OS cells (AID 1347096). Also: nearly all actives have a fitted effect of over 50% in size. Put shortly: (§3)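 Viability after 48 h compound treatment at 37C, 500-1,000 cells/well, read as ATP luminescence with CellTiter-Glo. Primary screens used 11-point (MIPE, 0.78 nM-46 µM) or 8-point (NPC, 0.59 nM-46 µM) final concentrations; follow-up screens used 11-point dilutions.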

The nature of assay [12]: qHTS of pediatric cancer cell lines to identify multiple opportunities for drug repurposing: Primary screen for Saos-2 cells (AID 1347097). Also: nearly all actives have a fitted effect of over 40% in size. Put shortly:
as §2

The nature of assay [13]: qHTS of pediatric cancer cell lines to identify multiple opportunities for drug repurposing: Primary screen for SK-N-SH cells (AID 1347098). Also: nearly all actives have a fitted effect of over 65% in size. Put shortly: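 Cells (500-1,000/well) rested 5 h, then received compounds for 48 h; metabolically active cells were measured by CellTiter-Glo luminescence. Final concentrations spanned up to 46 µM (MIPE, 11-point) or 0.59 nM-46 µM (NPC, 8-point) in primary screens, 11-point in follow-ups.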

Assay [14] can be described thus: qHTS of pediatric cancer cell lines to identify multiple opportunities for drug repurposing: Primary screen for NB1643 cells (AID 1347099). Also: nearly all actives have a fitted effect of over 50% in size. In short, it runs like this: as §2
Assay [15] is described as follows: qHTS of pediatric cancer cell lines to identify multiple opportunities for drug repurposing: Primary screen for LAN-5 cells (AID 1347100). Put shortly:
as §3

A short description of assay [16]: P-glycoprotein substrates identified in KB-3-1 adenocarcinoma cell line, qHTS therapeutic library screen (AID 1346986).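 Also: potency is for cytotoxicity meaning loss of cell viability; nearly all actives have a fitted effect of over 60% in size.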 Put shortly:
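Viability by CellTiter-Glo after 72 h compound exposure at 37 degree C, 5% CO2. Cytotoxic call: curve class -1.1 to -2.4, maximum response >50%, AC50 < 10 uM, compared across KB-3-1 and P-gp-overexpressing KB-8-5-11.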
Potency is read from the fitted curve at half-maximal effect.

Turning to `O=c1ccn([C@@H]2O[C@H](CO)[C@H](O)[C@@H]2F)c(=O)[nH]1`, the Potency in [1] is 18.7 µM (active); in [7], 23.5 µM (active); in [8], 8.33 µM (active); in assay [13], 9.61 µM (active). Besides, the Potency result in assay [2], in assay [3], in assay [4], in [5], in [6] and in [9] was “inactive” in each case. In addition, the Potency result in assay [10], in assay [11], in assay [12], in assay [14] and in [15] was “inactive” in each case.

In the case of `O=S(=O)(O)CCSSCCS(=O)(=O)O`, the Potency entry in [1], in [2], in assay [3], in [4], in assay [5] and in [6] was “inactive” each time. Besides, the Potency result in [7], in [9], in [10], in [11], in assay [12] and in assay [15] was “inactive” each time. Also, the figures for the Potency in assay [8] and in assay [14] were 10.5 µM (active) and 23.5 µM (active), respectively.

As to `C[C@@H]1CC[C@@]2(OC1)OC1CC3C4CC=C5CC(O)CCC5(C)C4CCC3(C)C1[C@@H]2C` (stereo not given in full), the Potency entry in assay [1], in assay [2], in assay [3], in [4], in [5] and in assay [6] was “inactive” each time. For the same compound, the Potency result in assay [7], in assay [8], in [9], in assay [10], in [11] and in assay [12] was “inactive” each time. For the same compound, the Potency entry in assay [13], in assay [14] and in assay [15] was “inactive” throughout.

Regarding `CC(C)C[C@H](NC(=O)CNC(=O)c1cc(Cl)ccc1Cl)B1OC(=O)CC(CC(=O)O)(C(=O)O)O1` (stereo not given in full), the Potency was 0.332 µM (active) in assay [1]; 935 nM (active) in [2]; 0.209 µM (active) in assay [3]; 2.94 µM (active) in assay [4]; 148 nM (active) in assay [5]; 0.148 µM (active) in assay [6]. Further, the Potency in [7] was 0.0118 µM (active); in assay [8], 0.0833 µM (active); in [9] it was 0.344 µM (active); in [10] it was 0.469 µM (active); in assay [11], 0.743 µM (active); in assay [12], 0.372 µM (active). Besides, the values for the Potency in assay [14] and in assay [15] were 0.372 µM (active) and 0.118 µM (active), respectively.

With `CCc1ccc(C(=O)Nc2cc(CN3CCN(C)CC3)cc(C(F)(F)F)c2)cc1C#Cc1cnc2ccnn2c1`, the Potency in assay [1] is 14.8 µM (active); in [16] it was 4.11 µM (active); in assay [2] it was 8.33 µM (active) and 3.66 µM (active); in assay [3], 13.2 µM (active); in assay [6], 9.35 µM (active); in [7], 9.35 µM (active). For the same compound, the Potency in assay [8] is 1.87 µM (active); in assay [9] it was 24.3 µM (active); in assay [10], 11.8 µM (active); in [11], 23.5 µM (active); in assay [12], 14.8 µM (active); in [14] it was 1.18 µM (active). For the same compound, in assay [15], the Potency is 7.43 µM (active).

For `COC1=C(OC)C(=O)C(CC=C(C)CCC=C(C)CCC=C(C)CCC=C(C)CCC=C(C)CCC=C(C)CCC=C(C)CCC=C(C)CCC=C(C)CCC=C(C)C)=C(C)C1=O`, the Potency result in assay [1], in assay [2], in assay [3], in assay [4], in assay [5] and in assay [6] was “inactive” in each case. Also, the Potency result in assay [7], in assay [8], in assay [9], in [10], in assay [11] and in assay [12] was “inactive” in each case. Also, the Potency entry in [13], in assay [14] and in assay [15] was “inactive” throughout.

Regarding `C[C@@H](Cc1cc2c(c(C(N)=O)c1)N(CCCO)CC2)NCCOc1ccccc1OCC(F)(F)F`, the Potency result in [1], in [2], in [3], in assay [4], in assay [5] and in assay [6] was “inactive” throughout. In addition, the Potency result in assay [7], in assay [8], in assay [9], in assay [10], in assay [11] and in assay [12] was “inactive” throughout. Further, the Potency result in assay [14] and in assay [15] was “inactive” each time.
